# Screening results: PubChem BioAssay, National Center for Advancing Translational Sciences (NCATS)
# ELG1 DNA repair: qHTS screen for small molecules that inhibit ELG1-dependent DNA repair in human embryonic kidney (HEK293T) cells expressing luciferase-tagged ELG1; HEK293T ELG1-luciferase reporter, luminescence, 16 h; DNA damage induced by 5-fluorouridine; 330,000 tested, 2.3% active; Potency, µM (doses to about 46.1 µM), inactives show top-dose activity change, negative = inhibition, hits mostly inhibitors; also: potency is read from the fitted curve at half-maximal effect; nearly all actives have a fitted effect of over 55% in size
#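 Reporter activity after DNA damage by 5-fluorouridine is monitored. Compound-treated cells incubate 16 hr at 37 °C, then ONE-Glo is added for 30 min before luminescence reading.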
# TSHR antag: Antagonists of the Thyroid Stimulating Hormone Receptor: HTS campaign | activity change, negative = inhibition, % at 11.5 µM | AID 504810, 2011 | Thyrotropin receptor (Homo sapiens), P16473 | 330,000 tested, 0.2% active | TSHR-expressing cells, TSH-stimulated cAMP HTRF, 2 h; hits give low values;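 active = activity change below a set negative limit, meaning inhibition stronger than a set level, cut at about -70% in these data; inconclusive = activity change between two set negative limits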
#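 Freshly harvested TSHR cells receive pin-tooled compound, then EC80 TSH at 4nM final. After 2 hours at 37 deg C, antibody in lysis buffer and cAMP-d2 are added; 30 minutes at ambient temperature precede the HTRF read.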
# FBPA coupling cs: qHTS Assay for Inhibitors of Fructose-1,6-bisphosphate Aldolase from Giardia Lamblia: Coupling assay counterscreen | 290,000 tested, 0.67% active | activity change, negative = inhibition, % at 58.2 µM, hits read low | coupling enzyme system counterscreen, AmpLite Red fluorescence | AID 2472, 2010; in the data active = activity change below about -30%
#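 First, compound is pin-transferred into glyceraldehyde-3-phosphate coupling-enzyme reagent at 57.5 uM final and held 10 min at RT. Next, substrate, coupling system and AmpLite Red are added. After 20 min RT, fluorescence (525/598 nm) is read.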
# VP16 counter: VP16 counterscreen qHTS for inhibitors of ROR gamma transcriptional activity | AID 2546, 2010 | Drosophila S2 Gal4-VP16 UAS-luciferase, luminescence, 20 h | Potency, µM (top dose mostly 53.6 µM), for inactives: at the highest dose activity, negative = inhibition, hits mostly inhibitors | 310,000 tested, 3.5% active;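 also: Gal4-VP16 expression switched on by copper sulfate through the metallothionein promoter; potency is read from the fitted curve at half-maximal effect; nearly all actives have a fitted effect of over 50% in size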
# RORgamma inh: qHTS for inhibitors of ROR gamma transcriptional activity; 310,000 tested, 5.4% active; Potency, µM (titrated, usually from 53.6 µM), without a hit: top-dose activity change, negative = inhibition, actives largely listed as inhibitors; AID 2551, 2010; Drosophila S2 Gal4-RORgamma UAS-luciferase reporter, 20 h; Nuclear receptor ROR-gamma (Mus musculus), P51450; also: potency is read from the fitted curve at half-maximal effect; nearly all actives have a fitted effect of over 60% in size
# Target sequence (P51450 whole entry, looked up, the tested form may be a part): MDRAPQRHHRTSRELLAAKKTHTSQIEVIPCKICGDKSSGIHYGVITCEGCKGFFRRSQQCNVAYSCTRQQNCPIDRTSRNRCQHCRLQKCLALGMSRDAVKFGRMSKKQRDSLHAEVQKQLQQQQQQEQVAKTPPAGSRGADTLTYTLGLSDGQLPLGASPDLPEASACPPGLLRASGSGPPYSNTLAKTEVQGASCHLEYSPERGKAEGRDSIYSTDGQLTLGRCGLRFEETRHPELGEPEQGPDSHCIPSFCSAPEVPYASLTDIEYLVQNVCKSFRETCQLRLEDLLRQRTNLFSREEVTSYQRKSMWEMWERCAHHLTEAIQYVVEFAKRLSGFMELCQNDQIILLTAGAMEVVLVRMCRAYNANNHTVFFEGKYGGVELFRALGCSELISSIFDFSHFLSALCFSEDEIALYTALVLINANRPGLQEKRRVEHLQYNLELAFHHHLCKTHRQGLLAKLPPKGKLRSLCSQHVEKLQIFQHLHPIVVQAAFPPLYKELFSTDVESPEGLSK
#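 Stably transfected Drosophila Schneider cells are the test system, with ROR gamma fused to Gal4 and luciferase under UAS control; luminescence is read after 20 hr of 700 uM copper sulfate induction at ambient temperature.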
# Numbers without * were called inactive; ? = inconclusive; nt = no result shown. Hits are enriched below; roughly 8% of the tested compounds scored in any of these assays. Unless noted, calls follow the shape of the dose curve; as a rule, active = well fitted curve in the direction sought with a large enough effect; inconclusive = small, poorly fitted or top-dose-only effect, or another doubt; inactive = no such curve, though single readings can be large; an effect the other way counts as inactive or inconclusive. % is scaled to controls: 0 for no effect and ±100 for the full control effect.
SMILES,ELG1 DNA repair,TSHR antag,FBPA coupling cs,VP16 counter,RORgamma inh
Cn1cc(Cl)c(C(=O)Nc2nccs2)n1,?,nt,3.5,3.6%,9.5%
CCOC(=O)c1ccc(N2C(=O)C=CC2=O)cc1,-1.4%,4.1,-3.6,7.08µM*,10.5%
O=C1Nc2ccc(Br)cc2C1(O)c1ccc(F)cc1 (stereo not given),0.0%,-2.4,-2.7,7.6%,-6.8%
C/C(CC(=O)N1CCN(C=O)CC1)=N\NC(=O)c1cc2ccccc2cc1O,0.8%,7.6,-11.5,-18.6%,-27.5%
COc1ccc(CC(=O)Nc2nc(C)cs2)cc1OC,16.4µM*,3.0,-0.6,?,-13.5%
CCN(CC)S(=O)(=O)c1ccc(C(=O)NCc2ccc3[nH]c4c(c3c2)CCCC4)cc1,?,-3.7,-3.0,2.7%,24.2%
Cc1ccc2[nH]c(=O)c(CN(CCCO)S(=O)(=O)c3cccc4nsnc34)cc2c1,?,1.9,0.4,-5.7%,15.7%
CC(C)NC(=O)N1CCCC2(CCN(C(=O)c3ccco3)CC2)C1,nt,nt,0.9,-4.5%,-18.0%
COC(=O)C(Cc1ccc(O)cc1)NC(=O)CCOc1ccc(OC)cc1 (stereo not given),-2.8%,-11.3,-1.3,0.4%,?
CCOC(=O)c1c(-c2cccc([N+](=O)[O-])c2)csc1NC(=O)CCCOc1ccccc1,?,25.8,-13.3,8.91µM*,?
O=C(CCCc1nc(-c2ccccc2Cl)no1)NC1CCCC1,-3.1%,5.8,0.8,?,8.91µM*
CN(C(=O)c1ccc(NC(=O)Cc2ccc(NC(=O)C3CCCN(C(=O)C4CC4)C3)cc2)cc1)C1CC1 (stereo not given),0.0%,-13.3,nt,nt,nt
CCCn1c(CNS(=O)(=O)c2ccc(C)cc2)nc2ccccc21,-0.1%,3.3,-0.7,?,11.2µM*
O=C1C2C3C=CC(CO)(O3)C2C(=O)N1c1ccccc1-c1ccccc1 (stereo not given),5.7%,-73.2*,-2.8,2.24µM*,1.78µM*
COC(=O)c1ccc(NC(=O)CN2CCN(CC#N)CC2)cc1,?,-5.2,0.4,2.0%,22.6%
CCOc1ccc2nc(N/C(N)=N/C(=S)Nc3ccc(C)c(C)c3)nc(C)c2c1,1.2%,1.2,-0.1,?,1.78µM*
COc1ccc(CCNc2oc(COc3ccccc3F)nc2C#N)cc1,4.8%,-31.0,2.3,16.1%,?
N#Cc1c(N)sc(=S)c2c1CCN(Cc1ccccc1)C2,-19.7%,-3.7,-59.0*,0.0%,6.8%
C=Cc1ccccn1,nt,nt,nt,-3.0%,7.2%
CC(=O)Nc1cccc(Oc2ncnc3scc(-c4ccc(C)cc4)c23)c1,?,-17.8,3.5,-16.7%,?
COc1ccc(NC(=O)C2CC(=O)N(Cc3ccco3)C2)cc1Cl (stereo not given),?,0.5,nt,nt,nt
COCCCNC(=S)Nc1ccc(C)cc1,13.3%,1.0,-2.3,-18.6%,?
COc1cc(OC)cc(C(=O)Nc2ccc(NC(=O)c3ccco3)c(C)c2)c1,?,-6.4,-0.5,?,20.0%
COc1ccc2c(c1)Cc1sc(NC(=O)c3ccco3)nc1-2,?,9.5,nt,?,-26.8%
CCCCCCCCCCOC(=O)Cn1c(COc2ccccc2C)[n+](C)c2ccccc21,?,-6.5,-0.9,15.8µM*,?
CCn1c(=O)c(-c2nc3ccccc3[nH]2)c(O)c2ccccc21,-3.0%,0.6,0.1,0.631µM*,0.159µM*
COc1ccc(Cl)cc1NC(=O)CC1S/C(=N/N=C2CCCCCC2)NC1=O (stereo not given),?,42.4,nt,5.01µM*,3.55µM*
Cc1nnc(SCCn2c(N3CCC(Cc4ccccc4)CC3)nc3c2c(=O)[nH]c(=O)n3C)s1,9.2µM*,-1.1,0.5,-7.1%,18.9%
COc1ccc(-c2ccc(SC)nn2)cc1,?,4.8,-5.7,?,10µM*
